Assay outcomes deposited in PubChem BioAssay by National Center for Advancing Translational Sciences (NCATS).
In the library only some 5.7% were active in any assay of this set; here they are far more common.
HepG2 tox: kills HepG2 cells in TGF-b inhibitor counter-screen | Potency, µM (doses to about 46.1 µM), for inactives: at the top dose activity change, negative = cytotoxicity, usual class: cytotoxic | AID 588856 | HepG2 CAGA-GFP viability, ATP luminescence, 18 h | actives 0.76% (n = 410,000); further: potency means the concentration at half of the fitted maximal effect
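HepG2 CAGA-GFP cells (1000/well, DMEM with 1% FBS) received compound, then TGF-beta at 500 pg/mL final, and were incubated 18 hours at 37 degrees C. Viability was read by CellTiter-Glo luminescence. Media-only wells were set as complete cell-killing and DMSO as no toxicity.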
ATXN2 expr inh: reduces ATXN2 reporter expression in HEK-293 cells; actives 0.72% (n = 360,000); Potency, µM (doses to about 57 µM), without a hit: at the highest dose activity change, negative = inhibition, most hits filed as inhibitors; HEK-293 ATXN2-luciferase reporter, luminescence, 24 h; further: potency means the concentration at half of the fitted maximal effect; on the % scale 0 is the no-effect control and ±100 the full control effect; nearly all actives have a fitted effect of over 55% in size
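ATXN2-luciferase reporter cells (luciferase flanked by upstream and downstream ATXN2 gene portions) were treated 24 h at 37 °C with compounds at up to 57 uM. SteadyGlo luminescence gave expression; GF-AFC fluorescence gave viability.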
TGFb inhibitor: inhibitors of TGF-b signaling | actives 1.2% (n = 410,000) | HepG2 CAGA-GFP TGF-b/SMAD3 reporter, GFP fluorescence, 18 h; TGF-beta stimulated, 500 pg/mL final | Potency, µM (highest dose often 46.1 µM), without a hit: at the highest dose activity, negative = inhibition, usual class: inhibitors | AID 588855; further: potency means the concentration at half of the fitted maximal effect; on the % scale 0 is the no-effect control and ±100 the full control effect; nearly all actives have a fitted effect of over 65% in size
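First, reporter cells (HEPG2 CAGA-GFP) rested 2 h at 37 degrees C. Next, compounds were pinned in and TGF-beta added to 500 pg/mL final. After 18 h, GFP was imaged per cell and summed per well.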
S2 tox: reduces viability in counter-screen for ATXN expression inhibitors. S2 cells (HEK-293 line with an ATXN2-luciferase reporter) viability, CellTiter-Fluor protease fluorescence, 24 h. Potency, µM (titrated, usually from 56.7 µM), actives largely listed as cytotoxic. actives 0.49% (n = 400,000). AID 651635; further: potency means the concentration at half of the fitted maximal effect; nearly all actives have a fitted effect of over 40% in size
IL-1B inflam inh: inflammasome signaling inhibition, IL-1 beta readout; actives 4.7% (n = 360,000); activity change, % at 57.5 µM; THP-1 LPS/ATP IL-1B secretion, AlphaLISA, 16 h; hits give low values; in the data active means activity change below about -50%; inconclusive means mostly about -30% to -49%; further: on the % scale 0 is the no-effect control and ±100 the full control effect
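Secreted IL-1B measured by AlphaLISA bead assay after 16 h compound exposure of THP-1 cells; compounds (final up to 57.5 uM) added 1 h before LPS (250 ng/mL) and ATP (1.25 mM) stimulation; lower signal means less secretion.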
* marks the source's active call; other numbers are inactive results; i = inactive; ? = inconclusive; · = not tested or not shown; ! = not confirmed by another sample; [ ] = remark or other dose. Unless noted, the call rests on the fitted dose curve; in most records, active means well fitted curve in the direction sought with a large enough effect; inconclusive means small, poorly fitted or top-dose-only effect, or another doubt; inactive means no such curve, though single readings can be large; an effect the other way counts as inactive or inconclusive.

SMILES	HepG2 tox	ATXN2 expr inh	TGFb inhibitor	S2 tox	IL-1B inflam inh
Cc1cccc(C2=NN(c3ccccc3)[C@@H](C(=O)N3CCOC3=O)[C@@H]2c2ccc(F)cc2)c1	-16%	-4%	18µM*	·	-8
CCN(CC)CCNC(=O)c1ccc2c(c1NCCO)C(=O)c1ccccc1C2=O	1µM*	·	1.3µM*	7.9µM*	-53*
N#C/C(=C\c1cccs1)Sc1nc2ccccc2s1	-13%	104%	?	i	-98*
O=C(Cc1ccccc1)N1CCN=C1SCc1cccc([N+](=O)[O-])c1	1%	-31%	-1%	i	5
S=C(Nc1ccccc1)Nc1nc2ccccc2n1CCOc1ccc(Cl)cc1	-58%	?	14µM*	i	-88*
NS(=O)(=O)c1ccc(N2N=C(c3ccc(Br)cc3)CC2c2ccc(F)cc2)cc1 (stereo not drawn)	20µM*	?	?	·	-76*
COc1cccc(-c2nc(C(=O)NCCCN3CCOCC3)cc3c2[nH]c2ccccc23)c1	-45%	?	?	?	-64*
CCn1cc(CN2CCN(CCC(C)C)C(CCO)C2)c2ccccc21 (stereo not drawn)	11µM*	·	-16%	i	5
Cc1ccc(-c2cc(C(=O)N/N=C/c3c(C)nn(C)c3C)c3ccccc3n2)cc1C	-96%	79%	?	i	-51*
CCn1cc(C(=O)NCCCOC(C)C)c(=O)c2cc(S(=O)(=O)N3CCc4ccccc4C3)ccc21	-22%	·	0%	·	·
COc1ccc(Cl)cc1NC(=O)Cn1nc(Cc2ccncc2)c2ccccc2c1=O	-36%	·	?	·	·
O=C(C1CCN(S(=O)(=O)c2cccc3nsnc23)CC1)N1CCc2ccccc21	-6%	3%	-18%	i	-1
OCCN1CCN(c2nc(-c3ccccc3)c3cc(Cl)ccc3n2)CC1	-88%	-22%	?	i	-52*
CCN1C(=O)CC(C(C)C)N(C2CCCC2)c2nc(Nc3ccc(C(=O)NC4CCN(C)CC4)cc3OC)ncc21 (stereo not drawn)	-90%	?	?	·	-74*
C=CCN(C(=O)C1=NN(C2CCS(=O)(=O)C2)C(=O)CC1)c1nc(-c2ccc([N+](=O)[O-])cc2)cs1 (stereo not drawn)	-31%	5%	?	i	-55*
CN(C)c1ccc(C(C(=O)NCc2ccccc2)N(Cc2ccco2)C(=O)c2snc(C(N)=O)c2N)cc1 (stereo not drawn)	-10%	-14%	18%	?	-72*
Cc1c(C(=O)NC(C)(C)C)sc2ncnc(NCCN(C)C)c12	·	·	·	i	·
COc1cccc(CNC(=O)c2cc3c(=O)n(Cc4cccnc4)ccc3nc2C)c1	-7%	?	?	i	·
COc1cc(/C=C2\CCC/C(=C\c3ccc(O)c(OC)c3)C2=O)ccc1O	10µM*!	?	?	·	-95*
O=C1c2cc([N+](=O)[O-])cc3cc([N+](=O)[O-])cc(c23)C(=O)N1c1ccccn1	2%	?	5.6µM*	?	-100*
OCCNCc1cc(Br)ccc1OCc1ccccc1	-11%	-21%	6%	i	-58*
COc1ccc2cc(C(=O)/C=C/c3cc(OC)c(OC)c(OC)c3)ccc2c1	-6%	-10%	7%	i	-62*
CC(C)C[C@@H](CN1CCC[C@@H]1CN1C(=O)C(=O)NC[C@@H]1Cc1ccc(O)cc1)N1C[C@H](Cc2ccc(O)cc2)N(CC2CCCCCC2)C(=O)C1=O	·	6%	·	i	-13
COc1ccc(Cl)cc1C(=O)NCC(c1ccc(N(C)C)cc1)N1CCCC1 (stereo not drawn)	-8%	·	-1%	·	·
C=CC[C@H](CC(=O)N(CCO)Cc1ccccc1)C(=O)N[C@@H](COC(=O)[C@@H](CC=C)Cc1ccc(F)cc1)Cc1c[nH]c2ccccc12	-49%	-23%	?	28µM*	?
SMILES	HepG2 tox	ATXN2 expr inh	TGFb inhibitor	S2 tox	IL-1B inflam inh
CCOc1ccc(/C=C2\SC(=S)N(CC(=O)N(CCO)C(C)(C)C)C2=O)cc1	11%	7%	2%	?	-123*
CC(=O)N1CCCc2cc(S(=O)(=O)N3CCCC(C(=O)N4CCN(c5cc(C)ccc5C)CC4)C3)ccc21 (stereo not drawn)	-4%	20µM*	13µM*	25µM*!	-78*
O=S(=O)(Nc1cc(F)ccc1F)c1ccc2[nH]c3c(c2c1)CCCCC3	11µM*	?	?	?	·
CN1CCN(C(=O)Nc2cccc(Cl)c2)c2cccnc21	-53%	0%	16µM*	i	·
O=C(Nc1nnc(Cc2ccccc2)s1)c1ccco1	-14%	27%	-12%	i	1
COc1ccc(C(=O)Nc2nc3ccccc3[nH]2)cc1	-124%	?	10%	i	-1
CCOC(=O)/C(C#N)=C1/C=C(C)NC(c2ccccc2O)=N1	-33%	?	?	?	-64*
COc1ccc(NC(=O)Cn2ccn(-c3ccc(C)c(C)c3)c(=O)c2=O)cc1Cl	0%	·	-18%	·	·
CCCCn1cnc2cc(NCc3ccc(OCC)cc3)ccc21	-34%	8%	10µM*	i	·
CCCCN(C=O)c1c(CC)nc2ccc(C(=O)Nc3cc(-c4ccccc4)ccc3OC)cn12	-11%	?	7.1µM*	i	-70*
COc1nc(C)nc2c1sc1nc3c(cc12)COC(C)(C)C3	11%	19%	36%	i	-51*
Cc1cnc(-n2ncc(C(=O)NCCN3CCOCC3)c2C2CC2)nc1-c1cccs1	·	·	·	i	·
Cc1ccc(S(=O)(=O)NCc2ccc(C(=O)NCCc3cccc(C)c3)cc2)cc1	2%	·	-10%	·	·
COC(=O)C(Cc1ccccc1)NS(=O)(=O)c1cc(Br)ccc1Br (stereo not drawn)	15%	·	3%	·	·
O=C(Cc1ccc(Oc2ccccc2)cc1)NO	-21%	·	-6%	·	·
O=C1Nc2cc(C(=O)NCCCN3CCCC3)ccc2S/C1=C\c1ccccc1	16µM*	·	?	?	-9
CCN1c2ccccc2N(C)C1(C)c1ccccc1 (stereo not drawn)	-102%	18µM*	8.9µM*	i	5
CCOC(=O)c1c(C)sc2c1N(C(=O)CN(CC)CC)c1cc(Cl)ccc1S2	-14%	32µM*	?	?	-20
O=C(Nc1cc(F)cc(F)c1)c1ccc(NCCCN2CCCCCC2)c([N+](=O)[O-])c1	-24%	-20%	20%	?	-76*
COC1=C(C)C(=O)C2=C(C1=O)C1C3CC4=C(C(=O)C(OC)=C(C)C4=O)C(CNC(=O)C(C)=O)N3C(C#N)C(C2)N1C (stereo not drawn)	7.1µM*	?	0.14µM*	0.15µM*	-99*
COc1cc(N=CC2=C(O)c3ccccc3C2=O)cc(OC)c1	-1%	55%	-19%	i	0
Cc1cc(C(=O)C(=O)O)c(C)n1-c1ccc(Cl)cc1	-5%	5%	-17%	i	2
CN(Cc1ccccc1)c1nc(N)nc(Cl)c1C=O	-9%	?	-14%	?	-106*
CCOC(=O)c1ccc2c(c1)sc1nc(-c3ccc(OCC)cc3)cn12	9%	·	-1%	·	·
CC(=O)Nc1ccn(C2OC(C(COC(C)=O)NC(=O)C3CCCN3C(=O)OC(C)(C)C)C(OC(C)=O)C2OC(C)=O)c(=O)n1 (stereo not drawn)	0%	·	-5%	·	·
